# Measured values: PubChem BioAssay
# Active and inactive are the calls of the source.
# What was measured:
# [1] = small molecules captured by biotinylated probe aFSTL3 – biochemical, small-molecule microarray, fluorescence 635/667, stem cell growth factor project, primary screen (AID 1064); conditions: higher = more signal;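 note: measures binding of the biotinylated anti-FSTL3 antibody to printed compounds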
# [2] = binders from COS7 lysate, DM2A8 probe, primary screen, torsin A project, cell lysate, small-molecule microarray, fluorescence 635/667 (AID 1065); conditions: higher = more signal, COS7 lysate expressing mutant human TOR1A
# [3] = small molecules captured by biotinylated probe aFGF2 – biochemical, small-molecule microarray, fluorescence 635/667, stem cell growth factor project, primary screen (AID 1067); conditions: higher = more signal;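 note: measures binding of biotinylated aFGF2 protein to printed compounds on slides; z-score merges feature fluorescence and signal-to-noise across triplicate slides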
# [4] = small molecules captured by biotinylated probe aFGF10 – biochemical, small-molecule microarray, fluorescence 635/667, stem cell growth factor project, primary screen (AID 1071); conditions: higher = more signal;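 note: score merges 667 nm spot intensity and signal to noise from triplicate slides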
# [5] = biological target: Neurogenic locus notch homolog protein 2 (Homo sapiens) (UniProt Q04721); experiment: small molecules binding Notch2 protein – biochemical, small-molecule microarray, 635 nm fluorescence, stem cell growth factors, primary screen (AID 1073); conditions: higher = more signal
# [6] = biological target: Pro-neuregulin-1, membrane-bound isoform (Homo sapiens) (UniProt Q02297); experiment: small molecules binding neuregulin-1 protein – biochemical, small-molecule microarray, fluorescence 635/667, psychiatric disease protein project, primary screen (AID 1075); conditions: NRG1 binding, 635 nm fluorescence, higher = more signal;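 note: score combines 667 nm spot fluorescence with signal to noise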
# [7] = test system: Neuregulin-1 EGF-like domain; experiment: small molecules binding NRG1 EGF domain – biochemical, small-molecule microarray, 635 nm fluorescence, primary screen (AID 1081); conditions: higher = more signal;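 note: binding of the protein to compounds printed on small-molecule microarray slides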
# [8] = FRG1 expression reporter modulators in myotubes – cell-based, C2C12 myotubes, firefly/Renilla luciferase, luminescence, FRG1 inhibition for FSHD, primary screen (AID 1084); conditions: FRG1 promoter luciferase, higher = more signal, called active from +8 up or from −8 down
# [9] = small molecules captured by biotinylated probe aFST – biochemical, small-molecule microarray, fluorescence 635/667, stem cell growth factor project, primary screen (AID 1086); conditions: higher = more signal;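 note: score merges 667 nm fluorescence with signal-to-noise of each printed compound spot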
# [10] = binders of probe aHhip on microarray, primary screen, stem cell growth factor project, biochemical, small-molecule microarray, fluorescence 635/667 (AID 1087); conditions: higher = more signal;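 note: score merges spot fluorescence at 667nm with spot signal to noise ratio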
# Sequence of Neurogenic locus notch homolog protein 2 (Homo sapiens) (Q04721 whole entry, looked up, canonical isoform): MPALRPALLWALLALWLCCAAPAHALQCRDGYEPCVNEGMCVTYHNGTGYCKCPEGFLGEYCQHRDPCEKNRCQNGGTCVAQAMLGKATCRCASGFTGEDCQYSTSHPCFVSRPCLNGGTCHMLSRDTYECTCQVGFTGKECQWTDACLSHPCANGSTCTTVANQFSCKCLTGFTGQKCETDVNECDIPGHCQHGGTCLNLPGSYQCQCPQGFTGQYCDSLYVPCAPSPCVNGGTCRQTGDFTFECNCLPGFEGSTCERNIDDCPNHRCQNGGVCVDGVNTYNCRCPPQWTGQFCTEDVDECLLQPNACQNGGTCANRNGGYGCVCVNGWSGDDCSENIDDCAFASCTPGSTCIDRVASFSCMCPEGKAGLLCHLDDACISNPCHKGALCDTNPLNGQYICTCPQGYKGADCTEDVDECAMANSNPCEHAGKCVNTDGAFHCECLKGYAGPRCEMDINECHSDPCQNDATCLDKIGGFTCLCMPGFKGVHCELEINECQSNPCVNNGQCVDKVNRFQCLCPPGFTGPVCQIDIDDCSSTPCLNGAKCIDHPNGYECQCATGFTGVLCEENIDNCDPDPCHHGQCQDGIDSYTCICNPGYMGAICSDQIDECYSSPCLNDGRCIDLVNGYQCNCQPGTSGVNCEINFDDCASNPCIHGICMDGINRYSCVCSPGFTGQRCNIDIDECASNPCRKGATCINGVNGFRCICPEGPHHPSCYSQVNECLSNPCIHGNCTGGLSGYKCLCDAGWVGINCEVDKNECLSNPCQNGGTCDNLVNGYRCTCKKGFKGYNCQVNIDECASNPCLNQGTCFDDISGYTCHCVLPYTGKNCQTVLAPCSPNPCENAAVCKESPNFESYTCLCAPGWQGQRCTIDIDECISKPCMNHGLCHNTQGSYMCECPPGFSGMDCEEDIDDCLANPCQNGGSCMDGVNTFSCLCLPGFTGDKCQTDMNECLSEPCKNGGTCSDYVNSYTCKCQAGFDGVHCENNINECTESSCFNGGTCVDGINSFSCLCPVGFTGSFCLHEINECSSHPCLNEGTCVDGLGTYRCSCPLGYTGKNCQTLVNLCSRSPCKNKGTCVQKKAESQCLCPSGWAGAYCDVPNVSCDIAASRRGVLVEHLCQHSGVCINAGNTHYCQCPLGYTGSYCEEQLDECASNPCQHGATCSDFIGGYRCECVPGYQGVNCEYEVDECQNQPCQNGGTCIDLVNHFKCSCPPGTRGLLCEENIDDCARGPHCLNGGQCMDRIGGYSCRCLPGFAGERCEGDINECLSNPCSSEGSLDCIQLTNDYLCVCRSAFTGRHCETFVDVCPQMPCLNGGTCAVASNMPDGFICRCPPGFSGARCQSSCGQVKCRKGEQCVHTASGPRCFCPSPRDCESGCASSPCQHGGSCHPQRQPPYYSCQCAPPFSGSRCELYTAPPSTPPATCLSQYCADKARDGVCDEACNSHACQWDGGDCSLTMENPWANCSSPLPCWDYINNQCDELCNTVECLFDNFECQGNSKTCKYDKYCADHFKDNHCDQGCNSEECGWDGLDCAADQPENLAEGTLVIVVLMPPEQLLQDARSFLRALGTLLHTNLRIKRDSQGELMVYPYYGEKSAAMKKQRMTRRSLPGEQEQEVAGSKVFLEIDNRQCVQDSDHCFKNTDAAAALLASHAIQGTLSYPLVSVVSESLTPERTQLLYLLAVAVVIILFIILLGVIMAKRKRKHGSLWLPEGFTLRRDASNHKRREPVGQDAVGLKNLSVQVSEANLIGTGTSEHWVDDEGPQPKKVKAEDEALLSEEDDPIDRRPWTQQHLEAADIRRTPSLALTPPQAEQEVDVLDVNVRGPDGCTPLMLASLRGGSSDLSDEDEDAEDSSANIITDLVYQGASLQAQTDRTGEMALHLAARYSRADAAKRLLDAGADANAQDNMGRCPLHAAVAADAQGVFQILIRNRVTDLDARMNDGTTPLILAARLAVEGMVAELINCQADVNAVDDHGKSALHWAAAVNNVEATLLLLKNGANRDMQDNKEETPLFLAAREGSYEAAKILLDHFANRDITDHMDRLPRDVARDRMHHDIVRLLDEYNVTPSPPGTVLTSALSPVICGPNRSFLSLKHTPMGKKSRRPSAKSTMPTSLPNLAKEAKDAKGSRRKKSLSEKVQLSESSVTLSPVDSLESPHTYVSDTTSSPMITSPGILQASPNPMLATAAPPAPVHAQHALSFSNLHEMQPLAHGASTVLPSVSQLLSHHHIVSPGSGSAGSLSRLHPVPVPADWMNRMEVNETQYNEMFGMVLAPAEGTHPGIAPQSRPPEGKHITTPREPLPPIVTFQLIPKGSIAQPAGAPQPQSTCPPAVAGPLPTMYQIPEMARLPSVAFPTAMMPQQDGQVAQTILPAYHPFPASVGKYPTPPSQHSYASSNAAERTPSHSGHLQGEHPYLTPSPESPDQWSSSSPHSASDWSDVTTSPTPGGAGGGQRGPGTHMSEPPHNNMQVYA
# Sequence of Pro-neuregulin-1, membrane-bound isoform (Homo sapiens) (Q02297 whole entry, looked up, the tested form may be a part, canonical isoform): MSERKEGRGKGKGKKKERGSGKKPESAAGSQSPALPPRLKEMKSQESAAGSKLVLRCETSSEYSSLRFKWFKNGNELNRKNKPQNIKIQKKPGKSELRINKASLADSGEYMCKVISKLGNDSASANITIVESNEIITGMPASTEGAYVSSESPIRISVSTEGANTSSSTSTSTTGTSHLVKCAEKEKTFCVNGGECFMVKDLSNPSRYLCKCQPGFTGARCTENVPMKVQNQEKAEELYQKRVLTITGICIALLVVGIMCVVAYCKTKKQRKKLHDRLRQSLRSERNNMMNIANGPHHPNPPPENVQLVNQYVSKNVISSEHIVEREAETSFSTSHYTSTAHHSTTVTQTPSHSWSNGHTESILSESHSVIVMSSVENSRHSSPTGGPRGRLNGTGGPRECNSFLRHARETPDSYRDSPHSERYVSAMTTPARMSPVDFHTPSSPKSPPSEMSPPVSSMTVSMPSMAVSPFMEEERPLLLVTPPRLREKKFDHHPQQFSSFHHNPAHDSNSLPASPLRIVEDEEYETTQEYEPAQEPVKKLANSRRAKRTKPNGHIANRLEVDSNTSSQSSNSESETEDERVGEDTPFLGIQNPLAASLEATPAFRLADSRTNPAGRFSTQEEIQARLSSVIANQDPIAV
SMILES,composite z-score [1],composite z-score [2],composite z-score [3],composite z-score [4],composite z-score [5],composite z-score [6],composite z-score [7],z-score [8],composite z-score [9],composite z-score [10]
O=C(NN=C1C[C@@H](O)[C@@H](O)[C@@H]2[C@@H]3C(=O)N(Cc4ccccc4)C(=O)[C@@H]3CC[C@H]12)OCc1ccccc1,-0.286,0.897,-0.0996,0.378,0.226,-0.153,-0.15,0.157 (inactive),0.122,0.0373
COc1ccc(COC(=O)NN=C2C[C@@H](O)[C@@H](O)[C@@H]3[C@@H]4C(=O)N(C(C)(C)C)C(=O)[C@@H]4CC[C@@H]23)cc1,-0.31,1.1,-0.0243,0.568,1.14,0.173,0.644,1.24 (inactive),0.413,-0.204
CCc1cc2c(nc1CC)CCN(CCC(C)=NOCC[C@@H]1C=C[C@H](OC(C)=O)[C@@H](COC(C)=O)O1)C2,0.325,1.66,-0.103,-0.213,-0.0544,-0.0974,0.545,0.485 (inactive),0.851,0.0722
CON=C1c2cc(OC)ccc2O[C@H](c2cccc(OC)c2)[C@H]1O,-0.289,0.707,-0.0473,0.492,0.385,0.247,0.945,5.9 (inactive),0.583,0.0053
COC(=O)[C@@H]1CC[C@H](C)[C@@H](c2ccc(Br)cc2)N1C[C@H](O)CN=[N+]=[N-],-0.0566,0.143,-0.0925,0.171,-0.0324,0.374,-0.0594,0.348 (inactive),-0.193,0.478
C[C@@H]1CC[C@H]2C(=O)N3[C@@H](CC[C@@H](C)[C@@H]3c3ccc(Br)cc3)C(=O)N2[C@H]1c1ccc(Br)cc1,-0.241,0.318,-0.131,0.3,0.599,-0.0193,0.354,-0.469 (inactive),0.343,-0.173
CO[C@@H]1COC(=O)[C@H](CCSC)NC(=O)CC=C[C@@H](C)COC(=O)[C@@H]2CCCN2C(=O)CC=C[C@H]1C,-0.313,2.62,-0.0659,0.571,0.84,-0.483,0.926,-0.813 (inactive),0.16,-0.0618
COc1ccc(COC(=O)NN=C2C[C@@H](O)[C@@H](O)[C@@H]3[C@@H]4C(=O)N(c5cccc(Oc6ccccc6)c5)C(=O)[C@@H]4CC[C@H]23)cc1,0.937,-0.379,-0.138,0.0478,-0.311,0.783,-0.317,0.632 (inactive),0.85,-0.0994
CC(C)(C)N1C(=O)[C@H]2[C@H]3[C@H](O)[C@H](O)CC(=NOC[C@@H](O)COCc4ccco4)[C@H]3CC[C@H]2C1=O,0.784,0.733,-0.0423,0.227,0.0009,0.107,0.173,-0.241 (inactive),0.616,-0.0003
O=C(NN=C1C[C@@H](O)[C@@H](O)[C@@H]2[C@@H]3C(=O)N(Cc4ccc5c(c4)OCO5)C(=O)[C@@H]3CC[C@@H]12)OCc1ccccc1,0.595,-0.183,-0.0467,0.107,0.133,0.022,-0.17,1.78 (inactive),0.312,-0.134
C[C@@H](c1ccccc1)N1C(=O)[C@H]2[C@H]3[C@H](O)[C@H](O)CC(=NOCc4ccccc4)[C@@H]3CC[C@H]2C1=O,1.67,-0.0647,-0.0203,0.0018,-0.578,-0.258,-0.521,0.717 (inactive),0.401,-0.0672
CCOC(=O)[C@H](CC(C)C)NC(=O)CCC1CC(OC(=O)NCc2ccc3c(c2)OCO3)CC2(CCCC(COC(=O)NCCc3ccc(Cl)cc3)O2)O1 (stereo not given in full),-0.549,-0.08,-0.129,0.744,0.331,1.1,0.993,0.924 (inactive),-0.0845,-0.0237
CCOC(=O)[C@H](CC(C)C)NC(=O)CCC1CC(OC(=O)NCc2ccc3c(c2)OCO3)CC2(CCCC(COC(=O)NCCc3ccccc3OC)O2)O1 (stereo not given in full),-0.693,0.309,-0.085,0.554,1.26,0.53,0.978,1.01 (inactive),0.14,-0.15
CCOC(=O)CCN1C(=O)[C@H]2[C@H]3[C@H](O)[C@H](O)CC(=NOCC=C(C)CCC=C(C)C)[C@H]3CC[C@H]2C1=O,-0.137,0.757,-0.0734,-0.274,0.762,-0.601,-1.74,-0.815 (inactive),0.752,0.0722
COc1ccc(OC[C@@H]2CC3[C@@H](c4ccc(Br)cc4)[C@H](C)CC[C@H]3C(=O)O2)cc1 (stereo not given in full),-0.416,0.138,-0.142,0.0248,0.407,0.093,-0.216,-0.321 (inactive),0.204,-0.0645
CC(C)[C@@H](OCc1ccccc1)[C@H](C)C=NO[C@@H](C)c1cn([C@H](CO)Cc2ccccc2)nn1,-0.474,0.384,0.491,0.175,0.301,-0.236,-0.419,0.193 (inactive),0.155,-0.175
O=C1C[C@H](c2ccccc2)[C@H](c2ccc(Br)cc2)O1,-0.295,0.246,-0.0761,0.289,0.0429,-0.482,-0.293,-0.78 (inactive),0.133,-0.0994
CC(=O)OC[C@H]1O[C@H](CC=NOC(C)CN2CCCc3nc(C)c(C)cc32)C=C[C@@H]1OC(C)=O (stereo not given in full),-0.255,0.28,-0.0621,0.677,0.804,-0.188,0.819,0.437 (inactive),0.371,0.0637
C#CCCCON=C1C[C@@H](O)[C@@H](O)[C@@H]2[C@@H]3C(=O)N(C4CCCCC4)C(=O)[C@@H]3CC[C@@H]12,0.835,0.0616,-0.115,-0.0372,0.766,0.846,0.565,0.287 (inactive),-0.0386,0.312
O=C1[C@H]2[C@H]3[C@H](O)[C@H](O)CC(=NOCc4ccccc4)[C@@H]3CC[C@H]2C(=O)N1c1cccc(Oc2ccccc2)c1,-0.556,0.101,-0.0579,0.554,0.359,1.48,0.988,-0.441 (inactive),0.529,0.141
COC(=O)CC=C[C@@H](C)[C@@H](C=NOC[C@@H](O)[C@H]1O[C@@H]2OC(C)(C)O[C@@H]2[C@H]1O)OC,0.354,0.937,-0.0996,0.197,0.427,-0.0348,0.205,0.195 (inactive),-0.456,0.221
CC(C)=CCCC(C)=CCON=C1C[C@@H](O)[C@@H](O)[C@@H]2[C@@H]3C(=O)N(c4cccc(Oc5ccccc5)c4)C(=O)[C@@H]3CC[C@H]12,-0.304,-0.0323,-0.0296,0.0259,0.206,0.691,0.877,0.122 (inactive),0.305,0.06
O=C1[C@H]2[C@H]3[C@H](O)[C@H](O)CC(=NOCc4ccccc4)[C@H]3CC[C@H]2C(=O)N1C1CCCCC1,-0.483,0.357,-0.0934,0.412,0.691,0.195,1.03,0.111 (inactive),0.404,-0.0645
